Our source for the AC50 and outcome values is PubChem BioAssay (EPA / NIEHS).

SMILES strings stand for the structures. Inconclusive results are not listed. The source holds several records for some structures; these can differ, active in one and inactive in another. Activity calls are given as the source filed them. How the source made its calls: active means hit-call score of the fitted dose curve at least 0.9, where 1 is the maximum; inconclusive means response in the unintended direction; inactive means score below 0.9.

AR (gene 367), sequence (P10275 whole entry, looked up): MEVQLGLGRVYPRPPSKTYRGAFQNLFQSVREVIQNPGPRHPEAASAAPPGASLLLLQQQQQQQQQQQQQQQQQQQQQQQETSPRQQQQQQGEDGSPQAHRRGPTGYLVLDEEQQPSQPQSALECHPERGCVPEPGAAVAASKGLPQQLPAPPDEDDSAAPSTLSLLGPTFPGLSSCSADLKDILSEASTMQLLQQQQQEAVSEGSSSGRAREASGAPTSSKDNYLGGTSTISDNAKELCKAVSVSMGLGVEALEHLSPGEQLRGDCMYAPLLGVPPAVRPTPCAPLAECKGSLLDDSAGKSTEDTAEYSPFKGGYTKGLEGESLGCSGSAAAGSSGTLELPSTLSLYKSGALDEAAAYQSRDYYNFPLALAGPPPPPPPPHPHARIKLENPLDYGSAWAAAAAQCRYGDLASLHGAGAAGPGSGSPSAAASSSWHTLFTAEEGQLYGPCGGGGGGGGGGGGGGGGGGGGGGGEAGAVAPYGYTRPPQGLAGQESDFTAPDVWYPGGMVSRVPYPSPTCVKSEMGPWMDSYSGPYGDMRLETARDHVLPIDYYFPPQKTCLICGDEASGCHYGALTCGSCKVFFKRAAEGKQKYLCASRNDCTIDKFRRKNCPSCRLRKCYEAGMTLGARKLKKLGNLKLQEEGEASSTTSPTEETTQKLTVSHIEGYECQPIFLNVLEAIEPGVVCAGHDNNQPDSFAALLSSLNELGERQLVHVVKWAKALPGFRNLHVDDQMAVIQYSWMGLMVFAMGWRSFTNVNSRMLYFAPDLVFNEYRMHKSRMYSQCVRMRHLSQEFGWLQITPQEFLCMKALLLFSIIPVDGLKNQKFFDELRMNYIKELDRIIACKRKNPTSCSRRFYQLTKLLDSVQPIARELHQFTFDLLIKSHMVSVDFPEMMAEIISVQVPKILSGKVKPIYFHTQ

Tested on in the first experiment: not listed separately
The experiment in a line: ACEA_ER_AUC_viability: ACEA Biosciences xCELLigence Real-Time Cell Analysis on Estrogen Receptor Agonism for Viability (AID 2283782).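 Further: continuous compound exposure with impedance area under curve over 80 h; hit means loss of impedance signal meaning reduced cell growth or viability.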 In a few lines:
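T-47D human breast cells in phenol red-free RPMI1640 with 10% charcoal-stripped FBS were dosed with an 8-point 1:4 dilution series from 100 uM top final concentration, in duplicate. Impedance-based growth was followed for 80 h; AUC analysed versus DMSO.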
As to `O=c1[nH]sc2ccccc12`, the AC50 is 14.9 µM (active).

Turning to `COc1cccc([C@H](O)C2CCN(CCc3ccc(F)cc3)CC2)c1OC`, the outcome was inactive.

As for `CN(C)C(=O)C1(N2CCCCC2)CCN(CC[C@@]2(c3ccc(Cl)c(Cl)c3)CN(C(=O)c3ccccc3)CCO2)CC1`, the half-maximal activity concentration (AC50) was 10.3 µM (active).

With `c1ccc2ccccc2c1`, the result was inactive.

On to `Clc1ccccc1C(c1ccccc1)(c1ccccc1)n1ccnc1`, for which the AC50 is 27.6 µM (active).

Consider `CCCCCCCCN(C)CCCCCCCC`, for which the call was inactive.

Turning to `Cc1cccc2ccccc12`, the compound was called inactive.

As for `O=C(O)c1ccccc1-n1cc(C(=O)O)c(=O)c2cc(Nc3c(F)cc(F)cc3Cl)c(Cl)cc21`, the compound was called inactive.

As to `CCCCCCCC[Si](OCC)(OCC)OCC`, the AC50 is 89.3 µM (active) and the call was inactive.

For `Cc1ccc(C(C)C)cc1`, the result was inactive.

With `O=C(O)Cn1c(=O)n(Cc2ccc(Br)cc2F)c(=O)c2ccc(Cl)cc21`, the compound was classed as inactive.

`NC(=O)c1nc(-c2cccc(-c3cc(F)ccc3OCC(F)(F)C(F)(F)F)c2)n[nH]1`: the AC50 is 94 µM (active).

As for `CCN(CC)C(=O)c1cc(S(=O)(=O)Cc2ccccc2)c(N2CCC(c3ccccc3)CC2)cc1N(CC)CCN(C)C`, the concentration at half-maximal activity (AC50) was 4.19 µM (active).

Turning to `CC1(C)NC(=O)N(c2ccc([N+](=O)[O-])c(C(F)(F)F)c2)C1=O`, the outcome was inactive.

For the compound `CN1C(=O)CC[C@H]1c1cccnc1`, the result was inactive.

In the case of `CC[C@H](NC(=O)c1cc(F)ccc1NS(=O)(=O)c1cccc2cccnc12)c1ccccc1`, the compound was classed as inactive.

Regarding `Cc1cc2c(cc1C(F)(F)F)N(C(=O)Nc1ccc(Oc3cccnc3C)nc1)CC2`, the AC50 is 15.6 µM (active).

Consider `O=C=NCCCCCCN=C=O`, for which the result was inactive.

On to `Clc1cc(Cl)c2c(c1)N=C1CCCCCN1C2`, for which the result was inactive.

As to `Cc1cn([C@H]2C[C@H](N=[N+]=[N-])[C@@H](CO)O2)c(=O)[nH]c1=O`, the compound was classed as inactive.

Regarding `CCCCCCCCCCCO`, the AC50 was 50 µM (active).

Take `CCCCCCCCCCCC[N+](C)(C)C`: the concentration at half-maximal activity (AC50) is 50 µM (active).

Regarding `COCC(C)OCC(C)OCC(C)O` (stereo not drawn), the compound was called inactive.

For the compound `Cc1ncc(CO)c(CO)c1O`, the result was inactive.

For the compound `CC[C@@H]1C[C@H](N(Cc2cc(C(F)(F)F)cc(C(F)(F)F)c2)C(C)=O)c2cc(C(F)(F)F)ccc2N1C(=O)OC(C)C`, the AC50 was 3.79 µM (active).

For the compound `CCCC(=O)OCCC(C)C`, the outcome was inactive.

On to `CCN(Cc1cccnc1)C(=O)c1cccc(Cl)c1[C@]1(C)C(=O)N(Cc2ccc(OC)cc2OC)c2ccc(Cl)cc21`, for which the compound was called inactive.

For the compound `CCCCCCCCCC(=O)O`, the compound was called inactive.

For the compound `O=C(O)c1ccccc1C(=O)OCc1ccccc1`, the compound was classed as inactive.

`COc1ccc2cc(S(=O)(=O)N[C@H](CC(=O)N[C@H](Cc3ccc(CN4[C@H](C)CCC[C@@H]4C)cc3)C(=O)N(C)C(C)C)c3ccc4c(c3)OCO4)ccc2c1`: the AC50 is 10.8 µM (active).

For `c1ccc2n[nH]nc2c1`, the compound was classed as inactive.

As to `CCO[Si](CCCNC(N)=O)(OCC)OCC`, the result was inactive.

As to `OCCO`, the outcome was inactive.

For the next experiment, the target named is AR (gene 367) (UniProt P10275). The experiment in a line: ACEA_AR_agonist_80hr: ACEA Biosciences xCELLigence Real-Time Cell Analysis on Androgen Receptor Agonism for Proliferation (AID 2283783).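 Further: hits increase impedance growth signal above DMSO baseline.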 In a few lines:
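22Rv1 human prostate cancer cells were seeded after preconditioning in assay medium and monitored overnight, then dosed in an eight-point 1:4 dilution series from 100 uM (≤0.5% DMSO). Impedance-based growth was read at 80 h, gain-of-signal versus DMSO.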
Consider `CCCCCCCCN(C)CCCCCCCC`, for which the compound was called inactive.

As to `Oc1ccc2ccccc2c1`, the outcome was inactive.

Regarding `NC(=O)c1nc(-c2cccc(-c3cc(F)ccc3OCC(F)(F)C(F)(F)F)c2)n[nH]1`, the compound was classed as inactive.

`Cc1occc1C(=O)Nc1ccc(C(=O)N2CCC(F)(F)/C(=C\C(=O)N3CCC(N4CCCCC4)CC3)c3ccccc32)cc1`: the compound was called inactive.

Consider `COCC(C)OCC(C)OCC(C)O` (stereo not drawn), for which the compound was called inactive.

`CCN(Cc1cccnc1)C(=O)c1cccc(Cl)c1[C@]1(C)C(=O)N(Cc2ccc(OC)cc2OC)c2ccc(Cl)cc21`: the result was inactive.

As for `O=C(O)c1ccccc1C(=O)OCc1ccccc1`, the result was inactive.

Tested on in the next experiment: not listed separately
Briefly: STM_H9_NormalizedViability: Cytotoxicity Assessment at 120 hours in the Stemina devTOX quickPredict H9 human embryonic stem cell (hESC)-based Assay (AID 2283784). In a few lines:
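Pluripotent H9 hESCs were exposed, with chemical and media replaced every 24 h. Viability was read by CellTiter-Fluor fluorescence, background-corrected and normalized to the 0.1% DMSO neutral control per plate. Loss of signal was fitted.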
`COc1cccc([C@H](O)C2CCN(CCc3ccc(F)cc3)CC2)c1OC`: the outcome was inactive.

In the case of `CN(C)C(=O)C1(N2CCCCC2)CCN(CC[C@@]2(c3ccc(Cl)c(Cl)c3)CN(C(=O)c3ccccc3)CCO2)CC1`, the AC50 is 9.2 µM (active).

For `CCCCOC(=O)c1ccc(O)cc1`, the outcome was inactive.

As for `CCCCCCCCN(C)CCCCCCCC`, the outcome was inactive.

Consider `NC(=O)c1nc(-c2cccc(-c3cc(F)ccc3OCC(F)(F)C(F)(F)F)c2)n[nH]1`, for which the AC50 was 0.683 µM (active).

For the compound `CN1C(=O)CC[C@H]1c1cccnc1`, the result was inactive.

For the compound `Clc1cc(Cl)c2c(c1)N=C1CCCCCN1C2`, the result was inactive.

Consider `Cc1cn([C@H]2C[C@H](N=[N+]=[N-])[C@@H](CO)O2)c(=O)[nH]c1=O`, for which the result was inactive.

In the case of `CCCCCCCCCCCC[N+](C)(C)C`, the AC50 is 8.63 µM (active).

`CN1C(=O)N(c2ccccc2Br)Cc2cnc(Nc3ccc4c(c3)OCC(CO)O4)nc21` (stereo not drawn): the AC50 was 1.81 µM (active).

`COc1ccc2cc(S(=O)(=O)N[C@H](CC(=O)N[C@H](Cc3ccc(CN4[C@H](C)CCC[C@@H]4C)cc3)C(=O)N(C)C(C)C)c3ccc4c(c3)OCO4)ccc2c1`: the AC50 was 18.9 µM (active).

Turning to `OCCO`, the outcome was inactive.
